In PubChem BioAssay (EPA / NIEHS):
Results filed as inconclusive are left out. Active and inactive are the calls of the source. Rule for the calls: active = hit-call score of the fitted dose curve at least 0.9, where 1 is the maximum; inconclusive = response in the unintended direction; inactive = score below 0.9.

test: ACEA_ER_AUC_viability: ACEA Biosciences xCELLigence Real-Time Cell Analysis on Estrogen Receptor Agonism for Viability (AID 2283782);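 note: continuous compound exposure with impedance area under curve over 80 h; hit means loss of impedance signal meaning reduced cell growth or viability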
Protocol: ACEA_ER is a cell-based, single-readout assay that uses T47D, a human breast cell line, with measurements taken at 80 hours after chemical dosing in a 96-well plate, although TO2 (mc0.srcf) used a 384-well plate. Differences in plate size can be ignored given data normalization.ACEA_ER_AUC_viability is one of two assay component(s) measured or calculated from the ACEA_ER assay. It is designed to make measurements of real-time cell-growth kinetics, a form of growth reporter, as detected with electrical impedance signals by Real-Time Cell Electrode Sensor (RT-CES) technology.Data from the assay component ACEA_ER_AUC_viability was analyzed in the positive analysis fitting direction relative to DMSO as the negative control and baseline of activity. Using a type of growth reporter, loss-of-signal activity can be used to understand changes in the viability. Furthermore, this assay endpoint can be referred to as a secondary readout, because this assay has produced multiple assay endpoints where this one serves a viability function. To generalize the intended target to other relatable targets, this assay endpoint is annotated to the cell cycle intended target family, where the subfamily is cytotoxicity.
The xCELLigence system Multi-E-Plate stations were used to measure the time-dependent response to chemicals. Each compound was tested in an eight-point, 1:4 serial dilution series starting at a maximum final concentration of 100 uM. A maximum starting concentration of 0.5% DMSO was present in the 100 uM chemical samples and was diluted along with the test article dilution series. The screen was performed in biological duplicate using two separate, 96-well, E-Plates 96 for each dilution series (n = 2). Positive controls (MG132 and E2) and a negative control (assay media) were tested in quadruplicate on each testing plate. Then, 0.5% and 0.125% DMSO were tested in duplicates in each plate to serve as solvent controls for the 2 highest concentrations of testing compounds: 100 uM and 25 uM. Reference compounds were tested with 8 concentrations with 1:5 serial dilutions. All screening was carried out by ACEA Biosciences, Inc. (San Diego, CA). T-47D cells purchased from ATCC were maintained in RPMI1640 media supplemented with 10% characterized fetal bovine serum (FBS). Before screening, T-47D cells were preconditioned in assay medium: phenol red-free RPMI1640 supplemented with 10% charcoal-stripped FBS. Cells were then detached and seeded in E-Plates 96 in assay medium. After overnight monitoring of growth once every hour, compounds were added to […] cells and remained in the medium until the end of the experiment. Cellular responses were then recorded once every 5 min for the first 5 h, and once every hour for an additional 100 h.

SMILES | outcome | AC50
CCCCOC(=O)c1ccccc1C(=O)O | inactive | –
CC(C)N(C(=O)SCC(Cl)=C(Cl)Cl)C(C)C | – | 77.3 µM (active)
C#CCC1=C(C)C(OC(=O)C2C(C=C(C)C)C2(C)C)CC1=O (stereo not given) | – | 49.8 µM (active)
CNC(=O)Oc1cccc2c1OC(C)(C)O2 | inactive | –
COc1cccc(C(=O)NN(C(=O)c2cc(C)cc(C)c2)C(C)(C)C)c1C | inactive | –
O=[N+]([O-])c1cc(C(F)(F)F)c(Cl)c([N+](=O)[O-])c1Nc1ncc(C(F)(F)F)cc1Cl | – | 3.24 µM (active)
CCC(=NOC/C=C/Cl)C1=C(O)CC(C2CCOCC2)CC1=O (stereo not given) | inactive | –
CC[C@H](C)[C@H]1O[C@]2(C=C[C@@H]1C)C[C@@H]1C[C@@H](C/C=C(\C)[C@@H](O[C@H]3C[C@H](OC)[C@@H](O[C@H]4C[C@H](OC)[C@@H](NC)[C@H](C)O4)[C@H](C)O3)[C@@H](C)/C=C/C=C3\CO[C@@H]4[C@H](O)C(C)=C[C@@H](C(=O)O1)[C@]34O)O2 | – | 1.82 µM (active)
CC(COc1ccc(Oc2ccccc2)cc1)Oc1ccccn1 (stereo not given) | inactive | –
CN(C)C(=O)Nc1cccc(C(F)(F)F)c1 | inactive | –
CCCCSP(=O)(SCCCC)SCCCC | – | 71.4 µM (active)
COP(=O)(OC)C(O)C(Cl)(Cl)Cl (stereo not given) | – | 76.5 µM (active)
CC(C1CC1)C(O)(Cn1cncn1)c1ccc(Cl)cc1 (stereo not given) | inactive | –
O=C(O)c1cc(Oc2ccc(C(F)(F)F)cc2Cl)ccc1[N+](=O)[O-] | inactive | –
CNC(=O)ON=C(SC)C(=O)N(C)C | – | 65.5 µM (active)
CCCCOC(=O)[C@@H](C)Oc1ccc(Oc2ccc(C#N)cc2F)cc1 | inactive | –
CCOP(=S)(OCC)OC(Cl)C(Cl)(Cl)Cl (stereo not given) | – | 76.4 µM (active)
CCCOCC(=Nc1ccc(Cl)cc1C(F)(F)F)n1ccnc1 | – | 23.1 µM (active)
CCCSP(=O)(OCC)Oc1ccc(Br)cc1Cl (stereo not given) | – | 38.6 µM (active)
COP(=O)(OC)OC(Br)C(Cl)(Cl)Br (stereo not given) | – | 30.7 µM (active)

SMILES | outcome | AC50
CSc1nnc(C(C)(C)C)c(=O)n1N | inactive | –
CCOC(=O)CC(SP(=O)(OC)OC)C(=O)OCC (stereo not given) | inactive | –
CC1=NNC(=O)N(/N=C/c2cccnc2)C1 | inactive | –
CCOP(=S)(Oc1cnc(C(C)(C)C)nc1)OC(C)C (stereo not given) | – | 81.4 µM (active)
S=C1NCCN1 | inactive | –
C=C(C)[C@H]1Cc2c(ccc3c2O[C@@H]2COc4cc(OC)c(OC)cc4[C@@H]2C3=O)O1 | inactive | –
Nc1nc(N)nc(NC2CC2)n1 | inactive | –
COP(=O)(NC(C)=O)SC (stereo not given) | inactive | –
CON=C(C(=O)OC)c1ccccc1CON=C(C)c1cccc(C(F)(F)F)c1 | – | 90.5 µM (active)
CCOC(=O)COc1cc(-c2nn(C)c(OC(F)F)c2Cl)c(F)cc1Cl | inactive | –
CCC(CC)Nc1c([N+](=O)[O-])cc(C)c(C)c1[N+](=O)[O-] | – | 76.8 µM (active)
CCc1cccc(CC)c1N(COC)C(=O)CCl | inactive | –
CC(=NC#N)N(C)Cc1ccc(Cl)nc1 | inactive | –
O=c1ccc(=O)[nH][nH]1 | inactive | –
FC(F)C(F)(F)OCC(Cn1cncn1)c1ccc(Cl)cc1Cl (stereo not given) | – | 75.7 µM (active)
C[Si](Cn1cncn1)(c1ccc(F)cc1)c1ccc(F)cc1 | – | 76.2 µM (active)
CCOP(=S)(OCC)Oc1ccc([N+](=O)[O-])cc1 | inactive | –
N#CSCSC#N | – | 6.97 µM (active)
COc1ccc(C(=CC(=O)N2CCOCC2)c2ccc(Cl)cc2)cc1OC | inactive | –
CCOP(=S)(OCC)Oc1cc(C)nc(C(C)C)n1 | – | 82 µM (active)
